Assay results from PubChem BioAssay (NCATS).
Results filed as inconclusive are left out. A call without a number means that no potency is given here. The source made the active and inactive calls. Unless noted, calls follow the shape of the dose curve; as a rule, active = well fitted curve in the direction sought with a large enough effect; inconclusive = small, poorly fitted or top-dose-only effect, or another doubt; inactive = no such curve, though single readings can be large; an effect the other way counts as inactive or inconclusive.

How the values were obtained:
[1] = MultiTox-Fluor Cytotoxicity Assay - LYMP1-002 - Live Cells (AID 955); conditions: LYMP1-002 lymphoblastoid live-cell protease fluorescence viability; series mostly up to 46.1 µM;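 also: cells exposed to compound for 16 hours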
Procedure, shortened: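 Cells were seeded at 2500 per well and incubated 5 hr. Compounds were then added for 16 hr at 37 C, followed by MultiTox-Fluor reagent for 60 min at room temperature and fluorescence reading of viable-cell protease signal.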

[2] = MultiTox-Fluor Cytotoxicity Assay - LYMP1-002 - Dead Cells (AID 960); conditions: LYMP1-002 lymphoblastoid cells, dead-cell protease fluorescence; series mostly up to 46.1 µM;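 also: cells exposed to compound for 16 h at 37 °C; nearly all actives have a fitted effect of over 60% in size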
Procedure, shortened: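 Cells were plated, rested 5 hr, then treated with compound dilution series for 16 hr at 37 C. After adding substrate reagent and 60 min at room temperature, dead-cell protease fluorescence gave concentration-response curves fitted by the Hill equation.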

[3] = MultiTox-Fluor Cytotoxicity Assay - LYMP1-003 - Dead Cells (AID 961); conditions: LYMP1-003 lymphoblastoid cells, dead-cell protease fluorescence; series mostly up to 92.2 µM;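 also: cells exposed to compound for 16 h at 37 °C; nearly all actives have a fitted effect of over 70% in size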
Procedure, shortened: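 Human lymphoblastoid LYMP1-003 cells (2500/well) were treated with compounds for 16 hr at 37 C in complete medium. Dead-cell protease release was read by bis-AAF-R110 fluorescence (Ex/Em 485/520). AC50 came from Hill fits, normalized to DMSO and 15 uM tetraoctylammonium bromide.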

[4] = Cell Viability - LYMP1-003 - Assay at 24 hr (AID 963); conditions: LYMP1-003 lymphoblastoid cell viability; series mostly up to 92.2 µM
Procedure, shortened: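 Cytotoxicity is scored as a concentration-dependent fall in ATP-linked luciferase signal in human lymphoblastoid LYMP1-003 cells treated 24 hr at 37 C in complete culture medium.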

[5] = Cell Viability - LYMP1-003 - Assay at 40 hr (AID 964); conditions: LYMP1-003 lymphoblastoid viability; series mostly up to 92.2 µM; also: nearly all actives have a fitted effect of over 60% in size; also: potency is read from the fitted curve at half-maximal effect
Procedure, shortened: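 Luminescent ATP signal (CellTiter-Glo) served as the viability read-out after 40 hr compound treatment of human lymphoblastoid LYMP1-003 cells at 37 C. Decreases in ATP were fitted with the Hill equation to give AC50.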

[6] = Cell Viability - LYMP2-003 (AID 965); conditions: LYMP2-003 lymphoblastoid cell viability; series mostly up to 92.2 µM;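 also: cells exposed to compounds for 24 h before reading; nearly all actives have a fitted effect of over 50% in size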; also: potency is read from the fitted curve at half-maximal effect
Procedure, shortened: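 CellTiter-Glo luminescence quantified ATP loss after 24 h compound treatment of LYMP2-003 lymphoblastoid cells at 37 C. Titration series were fitted with the standard Hill equation to give AC50.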

[7] = Cell Viability - LYMP2-004 (AID 966); conditions: LYMP2-004 lymphoblastoid cell viability, qHTS; series mostly up to 92.2 µM; also: nearly all actives have a fitted effect of over 65% in size; also: potency is read from the fitted curve at half-maximal effect
Procedure, shortened: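 qHTS cytotoxicity: human lymphoblastoid line, 24 hr compound treatment, 37 C, complete medium. Viability read as cellular ATP via luciferase luminescence; tetraoctylammonium bromide served as positive control.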

[8] = biological target: Pyruvate kinase PKM (Homo sapiens) (UniProt P14618); experiment: qHTS Assay for Activators of Human Muscle Pyruvate Kinase (AID 954; active = well fitted curve in the direction sought with a large enough effect, not every such curve was filed as active); conditions: purified human muscle pyruvate kinase, luciferase-coupled luminescence, 1 h; series mostly up to 57.5 µM
Procedure, shortened: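 A coupled luminescent readout tracked ATP made from ADP by purified PKM2. Final conditions included 0.1 nM enzyme, PEP and ADP at 0.5 and 0.1 mM, pH 7.2 imidazole buffer with BSA, and a one-hour room-temperature reaction.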

Chain of Pyruvate kinase PKM (Homo sapiens) (P14618 whole entry, looked up): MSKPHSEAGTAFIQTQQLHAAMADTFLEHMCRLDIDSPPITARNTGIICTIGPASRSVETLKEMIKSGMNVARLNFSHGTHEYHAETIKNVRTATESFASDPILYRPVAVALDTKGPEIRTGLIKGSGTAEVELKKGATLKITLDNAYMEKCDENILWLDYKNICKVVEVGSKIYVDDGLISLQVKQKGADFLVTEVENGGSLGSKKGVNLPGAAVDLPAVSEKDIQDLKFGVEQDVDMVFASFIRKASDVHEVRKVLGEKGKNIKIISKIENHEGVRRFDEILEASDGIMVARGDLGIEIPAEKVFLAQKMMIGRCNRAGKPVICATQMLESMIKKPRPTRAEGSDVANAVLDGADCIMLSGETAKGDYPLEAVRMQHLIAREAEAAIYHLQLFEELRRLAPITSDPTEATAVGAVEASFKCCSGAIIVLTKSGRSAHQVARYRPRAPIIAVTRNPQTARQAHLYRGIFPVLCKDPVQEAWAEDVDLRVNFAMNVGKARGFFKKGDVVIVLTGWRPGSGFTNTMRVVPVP

CCCCOCCOCCOCc1cc2c(cc1CCC)OCO2
outcome [1]: inactive
Potency [2]: inactive
Potency [3]: inactive
outcome [4]: inactive
Potency [5]: inactive
Potency [6]: inactive
Potency [7]: inactive

Nc1ncn([C@@H]2O[C@H](CO)[C@@H](O)[C@H]2O)c(=O)n1
outcome [8]: inactive
Potency [5]: 12.6 µM (active)
Potency [6]: 10 µM (active)
Potency [7]: 12.6 µM (active)

Cc1scc2c1N(C(=O)CN1CCN(C)CC1)c1ccccc1NC2=O
outcome [8]: inactive

CN(C)CCCN1c2ccccc2Sc2ccccc21
outcome [8]: inactive

C[N+](C)(C)CCOC(=O)CCC(=O)OCC[N+](C)(C)C
outcome [8]: inactive

NCCCNCCSP(=O)(O)O
outcome [8]: inactive

COc1cc(Cc2cnc(N)nc2N)cc(OC)c1OC
outcome [8]: inactive
outcome [1]: inactive
Potency [2]: inactive
Potency [3]: inactive
outcome [4]: inactive
Potency [5]: inactive
Potency [6]: inactive
Potency [7]: inactive

CC(C)NNC(=O)c1ccncc1
outcome [8]: inactive

CSc1ccc(C(=O)c2[nH]c(=O)[nH]c2C)cc1
outcome [8]: inactive
